Reference: paper PMC4336329 (PLoS ONE, 2015)
The campaign covered roughly 310,000 compounds. About 14,000 (4.5%) showed an effect of 50% or more. The effect is printed as a negative number. The full list was thinned out, with strong results kept by preference.

biological target: human ether-à-go-go-related gene (hERG) potassium channel (human, UniProt Q12809); experiment: primary screen, population patch clamp on CHO cells stably expressing hERG; higher = less effect of the substance
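Note: peak tail current of the secondary pulse compared with the same well before compound.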

human ether-à-go-go-related gene (hERG) potassium channel, sequence (Q12809 whole entry, looked up): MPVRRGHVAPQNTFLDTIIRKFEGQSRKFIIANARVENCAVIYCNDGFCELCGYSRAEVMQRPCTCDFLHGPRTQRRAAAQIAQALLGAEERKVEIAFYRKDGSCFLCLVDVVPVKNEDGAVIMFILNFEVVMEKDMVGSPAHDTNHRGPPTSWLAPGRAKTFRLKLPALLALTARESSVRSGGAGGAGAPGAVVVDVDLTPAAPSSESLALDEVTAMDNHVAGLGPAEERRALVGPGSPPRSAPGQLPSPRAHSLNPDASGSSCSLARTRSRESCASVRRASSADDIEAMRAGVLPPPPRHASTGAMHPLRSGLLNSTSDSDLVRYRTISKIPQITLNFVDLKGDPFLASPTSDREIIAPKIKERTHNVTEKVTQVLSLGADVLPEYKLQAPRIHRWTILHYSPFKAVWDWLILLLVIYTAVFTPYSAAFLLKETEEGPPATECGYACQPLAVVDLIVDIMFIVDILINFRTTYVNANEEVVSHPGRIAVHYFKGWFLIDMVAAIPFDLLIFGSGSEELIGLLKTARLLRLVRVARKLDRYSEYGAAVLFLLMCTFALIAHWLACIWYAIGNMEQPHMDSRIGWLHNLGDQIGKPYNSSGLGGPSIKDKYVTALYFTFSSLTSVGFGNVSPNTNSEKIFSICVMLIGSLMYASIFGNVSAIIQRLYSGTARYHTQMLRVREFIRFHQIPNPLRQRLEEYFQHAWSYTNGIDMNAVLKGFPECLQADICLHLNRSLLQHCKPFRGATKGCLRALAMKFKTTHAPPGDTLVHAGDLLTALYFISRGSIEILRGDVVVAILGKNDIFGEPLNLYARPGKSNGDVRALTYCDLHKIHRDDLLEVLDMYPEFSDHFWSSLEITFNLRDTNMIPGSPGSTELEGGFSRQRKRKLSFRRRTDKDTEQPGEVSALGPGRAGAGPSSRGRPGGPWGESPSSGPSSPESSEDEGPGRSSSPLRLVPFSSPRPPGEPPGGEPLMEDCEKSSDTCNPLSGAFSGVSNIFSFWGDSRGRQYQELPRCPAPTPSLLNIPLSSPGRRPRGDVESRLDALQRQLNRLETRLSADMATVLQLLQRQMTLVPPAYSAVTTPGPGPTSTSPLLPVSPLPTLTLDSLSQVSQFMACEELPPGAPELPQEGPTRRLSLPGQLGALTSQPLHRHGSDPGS

Structure (SMILES) | hERG current change (%, negative = inhibition) at 10uM
COc1cc2c(cc1NC(=O)c1cccc([N+](=O)[O-])c1)oc1ccccc12 | 1.9%
CN(C)S(=O)(=O)Oc1ccccc1C(=O)Nc1ccc(F)cc1F | 2.34%
O=C(NNc1ccccc1[N+](=O)[O-])Nc1cccc(Cl)c1 | 19.3%
CC(C)C(=O)Nc1cccc(NC(=O)c2cccc(Br)c2)c1 | -52.1%
Cc1cc(C(=O)N/N=C2\CCCC(C)C2)n[nH]1 (centres unmarked) | 11%
COc1nc(Oc2ccc(=O)n(C)n2)nc(N(C)C)n1 | 0.595%
O=c1c2ccccc2nc(SCc2ccccc2)n1Cc1ccco1 | 1.3%
CCOC(=O)C1(CC2CC2)CCN(Cc2cnc(N(C)C)s2)CC1 | -22.1%
CS(=O)(=O)N(CC(=O)Nc1ccccc1C(=O)NCc1ccco1)c1ccc2c(c1)OCCO2 | -5.03%
COc1ccc(S(=O)(=O)N(CC(=O)NCc2cccnc2)c2ccc(F)cc2)cc1OC | 4.62%
CCOc1ccccc1CN1C2CCC1CC(c1ccc(C)cc1)C2 (centres unmarked) | -60.9%
CCCCc1nnc(NC(=O)CCc2ccccc2)s1 | 19.3%
CCOc1cc(CNCc2ccccn2)cc(Cl)c1OC.Cl | 29.6%
O=C(CSc1nnc(CN2CCOCC2)n1-c1ccc(Cl)cc1)Nc1ccc2c(c1)OCO2 | -9.87%
Cc1ccc(S(=O)(=O)N2CCN(C(=O)CN3CCN(C)CC3)C2)cc1 | 14.1%
COc1ccc(/C=C(/NC(=O)c2ccccc2)C(=O)NCCCn2ccnc2)cc1OC | 19%
COc1ccc(S(=O)(=O)N2c3ccccc3NC(=O)CC2C)cc1 (centres unmarked) | 9.7%
COc1ccc(O)c(C(=O)c2coc(=N)c(C(=O)Nc3ccc(SC(F)F)cc3)c2)c1 | -69.9%
CCC(C)(C)c1ccc(Oc2cccc(C(=O)O)c2)cc1 | 11.5%

Structure (SMILES) | hERG current change (%, negative = inhibition) at 10uM
CCN1C(=O)/C(=C\c2ccco2)C(C(=O)OC)=C1C | 10.4%
Fc1ccccc1COc1ccc(/C=N/n2cnnc2)cc1 | -12.2%
CCn1cc(C(=O)O)c(=O)c2cnc(N3CCNCC3)nc21 | -65.4%
COc1cc2c(C(=O)N3CCN(C)CC3)c(C)n(-c3ccccc3)c2cc1Br | -54.7%
CCOc1ccc2nc(SCC(=O)c3ccc(O)cc3O)sc2c1 | 14.5%
Cc1ccc(S(=O)(=O)NCC(=O)OCc2cc(=O)oc3c(C)c(C)ccc23)cc1C | -16.7%
Cc1cc(C)n(-c2ccc(F)cc2CN2CCN(Cc3ccccc3)C(CCO)C2)n1 (centres unmarked) | -37.2%
Cc1cc(NC(=O)COC(=O)C(C)Oc2ccc(Cl)cc2Cl)no1 (centres unmarked) | 12.2%
S=C(Nc1ccc(Br)cc1Cl)NC1CCN(Cc2ccccc2)CC1 | -2.37%
CC(C(=O)NCCc1ccccc1)N1c2cccc3cccc(c23)S1(=O)=O (centres unmarked) | -21.2%
COc1ccc(-n2cnc3cc(C(=O)NC4CCCC4)ccc32)cc1 | -67.9%
O=C(c1ccc(-c2ccccc2)cc1)C1CCCN(C(=O)c2ccncc2)C1 (centres unmarked) | -13.4%
CCN(CC(=O)NCc1ccncc1)S(=O)(=O)c1ccccc1 | 5.51%
CC(C)/C=C1\CCc2c([nH]c3ccccc23)C1=O | 9.91%
Br.C=CCn1c(=N)n(CC(=O)c2ccc(Cl)cc2)c2ccccc21 | -36.1%
CC1CCCN(C(=O)C2CCN(c3nc(-c4ccccc4)nc4c3CCC4)CC2)C1 (centres unmarked) | -55.1%
COc1ccc(/C=N/NC(=O)c2cccc(Br)c2)cc1CSc1ccccn1 | 2.67%
Cc1cc(C(=O)N/N=C/c2ccc(-c3cccc(Cl)c3)o2)n[nH]1 | 11.3%
CCS(=O)(=O)c1ccc(-c2cccc(NC(=O)COc3ccccc3)c2)nn1 | 6.57%

Structure (SMILES) | hERG current change (%, negative = inhibition) at 10uM
O=C(N/C(=C\c1ccc([N+](=O)[O-])cc1)C(=O)N1CCOCC1)c1ccco1 | -69.2%
O=C(CN(Cc1ccc(F)cc1)C(=O)CCC(=O)Nc1nccs1)NCc1ccc(F)cc1 | -50.5%
O=C(NCc1cccs1)c1cccn2c(=O)c3sccc3nc12 | -7.79%
O=C(c1ccco1)N1CCN(Cc2cccc(F)c2)CC1 | -0.928%
O=C1CC[C@@H](CN(Cc2ccccn2)Cc2nc(Cc3cccc(C(F)(F)F)c3)no2)N1 | -48.4%
CC(=O)N1CCOc2cc(S(=O)(=O)NCc3ccc(F)cc3)c(C)cc21 | -16.6%
CSc1ccc(/C=C/C(=O)N2CCCN(C)CC2)cc1.Cl | -26.6%
CCN(CC)c1ccc2cc(C(N)=O)c(=N)oc2c1 | -58.5%
O=C(CSc1nc2cc(C(=O)O)ccc2c(=O)n1-c1ccc(F)cc1)Nc1ccc(F)c(F)c1F | 1.54%
COc1cc2occc2c2oc(=O)ccc12 | 0.24%
O=C(CN1CCC(n2nnc3cc(F)ccc32)CC1)N1CCc2ccccc2C1 | -58.1%
O=C(CNC(=O)c1cccs1)NCCN1CCN(c2ccccc2F)CC1 | -35.3%
Cc1ccc2nc3c(cc(C(N)=S)c(=N)n3CCCOC(C)C)c(=O)n2c1 | -74.4%
Cc1ccc(C)c(C2=CSC3=NS(=O)(=O)CCN23)c1 | 12.3%
COC(=O)C1=C(COc2ccccc2)NC(=O)NC1c1ccc(Br)cc1 (centres unmarked) | 0.599%
Cc1ccc(-n2nc3ccc(NC(=O)c4ccc5c(c4)OCO5)cc3n2)cc1 | 7.8%
O=C(CSCC(=O)N1CCCc2ccccc21)Nc1nc(-c2ccccc2)cs1 | 12.4%
CCCc1[nH]n(-c2nc3ccccc3s2)c(=O)c1C=NCCN1CCOCC1 | -34.5%
